Sampled rows, rich in hits. Any-hit rate of the full collection: about 19%.
TDP1 cell noCPT: qHTS for Inhibitors of human tyrosyl-DNA phosphodiesterase 1 (TDP1): qHTS in cells in absence of CPT; Potency, µM (doses to about 46.2 µM), for inactives: at the top dose activity change, negative = growth inhibition, actives largely listed as inhibitors; hit rate 15% among 420,000; DT40 Tdp1-/- hTDP1 cells, no CPT, ATP luminescence, 48 h; also: potency is read from the fitted curve at half-maximal effect; nearly all actives have a fitted effect of over 55% in size
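Camptothecin absent (DMSO only). Human TDP1-complemented DT40 knockout cells, 400 cells/well, 37 °C for minimum 48 hr; ATP measured via CellTiter-Glo, 30 min dark incubation, luminescence.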
IL1B secr inh: inflammasome signaling inhibition, IL-1 beta readout; hit rate 4.7% among 360,000; THP-1 LPS/ATP IL-1B secretion, AlphaLISA, 16 h; stronger effect = lower value; activity change, % at 57.5 µM; in the data active = activity change below about -50%; inconclusive = mostly about -30% to -49%
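Secreted IL-1B measured by AlphaLISA bead assay after 16 h compound exposure of THP-1 cells; compounds (final up to 57.5 uM) added 1 h before LPS (250 ng/mL) and ATP (1.25 mM) stimulation; lower signal means less secretion.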
HT1080 IDH1KD tx: HT-1080 IDH1 knockdown cell toxicity (counter line); AID 686971; hit rate 2% among 360,000; Potency, µM (top dose mostly 46.1 µM), for inactives: at the top dose activity, negative = toxicity, hits mostly cytotoxic; HT-1080 IDH1 knockdown viability, ATP luminescence, 48 h;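 also: potency is read from the fitted curve at half-maximal effect; 0% = DMSO wells and -100% = cell-free medium wells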
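Viability of IDH1-knockdown HT-1080 fibrosarcoma cells was assessed by CellTiter-Glo after 48 h at 37 °C with titrated compound; concentration-effect curves were classified by fit quality and response size.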
DT40 TDP1 CPT: DT40-hTDP1 cell growth loss with CPT. chicken DT40 Tdp1-/-;hTDP1 cells + 20 nM CPT, ATP luminescence, 48 h. Potency, µM (highest dose often 46.2 µM), for the others: top-dose activity change, negative = growth inhibition, most hits filed as inhibitors. hit rate 12% among 420,000. AID 686979; also: potency is read from the fitted curve at half-maximal effect; nearly all actives have a fitted effect of over 55% in size
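Chicken DT40 Tdp1-/- cells complemented with human TDP1, 400 cells/well, exposed to compounds plus 20 nM camptothecin for at least 48 h at 37 C; viability read as ATP content by CellTiter-Glo luminescence.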
HT1080-NT tox: kills 2HG-producing HT-1080-NT fibrosarcoma cells. HT-1080-NT fibrosarcoma viability, CellTiter-Glo ATP luminescence, 48 h. Potency, µM (highest dose often 46.1 µM), inactives show top-dose activity, negative = less viability, usual class: cytotoxic. hit rate 1.6% among 360,000. AID 686970;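 also: NT is the 2HG producing partner of a matched IDH1 knockdown line; potency is read from the fitted curve at half-maximal effect; 0% = DMSO-treated cells and -100% = media-only wells without cells; nearly all actives have a fitted effect of over 55% in size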
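750 cells/well, RPMI + 5% FBS; 2 h settle, compound pin-transfer, 48 h at 37 degrees C. CellTiter-Glo 10 min RT, luminescence. Normalized to DMSO and media-only wells.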
* marks the source's active call; other numbers are inactive results; ? = inconclusive; · = no result shown. Unless noted, calls follow the shape of the dose curve; as a rule, active = well fitted curve in the direction sought with a large enough effect; inconclusive = small, poorly fitted or top-dose-only effect, or another doubt; inactive = no such curve, though single readings can be large; an effect the other way counts as inactive or inconclusive. Unless noted, % is scaled to controls: 0 for no effect and ±100 for the full control effect.

SMILES | TDP1 cell noCPT | IL1B secr inh | HT1080 IDH1KD tx | DT40 TDP1 CPT | HT1080-NT tox
COc1cc(C(=O)NCC(C)(C)CNC(=O)c2cc(OC)c(OC)c(OC)c2)cc(OC)c1OC | -1% | -8 | -3% | 0% | 1%
COc1ccc(C2/C=C\CN(C(=O)C3CCCCC3)CC(=O)N2Cc2ccc(F)cc2)cc1 (configuration not stated) | ? | -13 | -2% | ? | -3%
CC(/C=N/NC(=O)c1cc(-c2ccc(C)s2)[nH]n1)=C\c1ccccc1 | 2.6µM* | 17 | 7.3µM* | 8.2µM* | 5.2µM*
Cc1ccc(/C=C2/Sc3ccccc3N(CC(=O)NCCCOC(C)C)C2=O)cc1 | ? | ? | 17% | ? | 15%
COc1ccc([C@H]2C[C@@H](O)[C@H](n3cc(COC(=O)c4ccccc4)nn3)CN2C(=O)C2CCCCC2)cc1 | ? | 1 | 4% | -36% | 4%
COc1ccc(/C=N/Nc2nc(Nc3ccccc3)nc(N3CCCCC3)n2)c(OC)c1 | 21µM* | -14 | 0% | ? | 0%
C/C(=N\NC(=O)c1cccnc1)c1ccccc1 | 3% | -5 | 3% | -4% | 9%
COc1ccc(-c2cc(C(=O)Nc3cccnc3)c3ccccc3n2)cc1OC | 23µM* | 12 | -15% | 23µM* | -5%
O=C(Nc1cc(C(F)(F)F)ccc1N1CCCCC1)c1cccc([N+](=O)[O-])c1 | 16µM* | -2 | -4% | ? | -1%
O=C(CC(=O)c1ccccn1)c1ccccc1 | 16µM* | 60 | ? | 21µM* | -10%
Cc1cccc(C)c1OCC(=O)N/N=C/c1cccnc1 | 15µM* | 13 | -4% | ? | -3%
Cc1ccc(Cl)cc1-n1ncc2c(N3CCCCCC3)ncnc21 | 8.2µM* | · | · | 5.8µM* | ·
CCOc1ccccc1C(=O)NC(C(=O)NCc1ccccc1OC)C(C)C (configuration not stated) | 16µM* | 13 | 8% | ? | 9%
COc1ccccc1C1CC(c2ccc(C)cc2)Nc2ncnn21 (configuration not stated) | 18µM* | -17 | 6% | ? | 0%
O=C(CCC(=O)Nc1ccc(Cl)cc1Cl)N/N=C/c1ccc([N+](=O)[O-])o1 | 2.9µM* | -77* | ? | 2.6µM* | ?
Cc1ccc(OC2CCN(C(=O)[C@H]3O[C@@H](n4cnc5c(N)ncnc54)[C@H](O)[C@@H]3O)CC2)cc1 | ? | -16 | ? | ? | ?
CC[C@@]1(C(=O)OC)N[C@H](CN(C)C(=O)c2ccc(C)cc2)[C@@H]2C(=O)N(C)C(=O)[C@@H]21 | 0% | 16 | 8% | 2% | 14%
CC1(C)Cc2ccccc2C(/C(C#N)=N/O)=N1 | 23µM* | -18 | 4% | 15µM* | 5%
CCC1(c2ccc(F)cc2)NC(=O)N(CC(=O)Nc2ccc(-c3nc4ccc(C)cc4s3)cc2)C1=O (configuration not stated) | 6.5µM* | 96 | ? | 13µM* | ?
COc1ccccc1OCCOc1ccc(C(=O)c2ccccc2)cc1 | ? | -12 | 1% | 18µM* | 2%
Cc1ccc(-c2nn(CCC(=O)O)cc2/C=C\C(=O)c2ccc(Br)cc2)cc1 | ? | -25 | ? | 12µM* | -16%
O=C(/C(=C\c1ccccc1)c1nc2ccccc2[nH]1)c1ccc(Cl)cc1 | 6.5µM* | -100* | 3.3µM* | 7.3µM* | 3.7µM*
COc1ccc(C(=O)Nc2cc(S(=O)(=O)c3ccc(Cl)cc3)c(O)c(C)c2C)cc1 | ? | · | · | -29% | ·
COc1ccc(-n2c(C)cc(C(=O)CN3C(=O)NC4(CCCc5sccc54)C3=O)c2C)cc1 (configuration not stated) | 21µM* | -5 | -21% | 16µM* | -19%
COc1cc(C2c3cc4c(cc3OC(NCc3ccccc3)C2C)OCO4)cc(OC)c1OC (configuration not stated) | 1.5µM* | 15 | 1.2µM* | 1.2µM* | 1.6µM*
SMILES | TDP1 cell noCPT | IL1B secr inh | HT1080 IDH1KD tx | DT40 TDP1 CPT | HT1080-NT tox
CCN(CC)S(=O)(=O)c1cccc(NC(=O)/C=C/c2cccc([N+](=O)[O-])c2)c1 | 29µM* | 17 | -19% | ? | -14%
COc1ccc(CNC(=O)CCCc2ccccc2)cc1 | -18% | 15 | 8% | -5% | 11%
Cc1cc([N+](=O)[O-])ccc1NC(=S)NC1CCCC1 | -14% | 11 | -9% | -26% | -7%
CN(CC(=O)NCc1cccc(F)c1)C(=O)c1ccco1 | -13% | 11 | 18% | -3% | 14%
CCCCCCCCCCCCCCCC(=O)Nc1ccn(C2OC(CO)C(O)C2O)c(=O)n1 (configuration not stated) | 0.73µM* | 30 | ? | 0.65µM* | -4%
CCOc1ccc(NC(=O)CN2C(=O)COc3ccc(Cl)cc32)cc1 | -6% | 2 | 0% | ? | 1%
O=C(N/N=C/c1c(F)cccc1Cl)c1ccc(Cn2cc(Br)cn2)o1 | -8% | ? | -7% | -9% | -13%
O=C(O)c1cccc(NC(=S)NC(=O)C(c2ccccc2)c2ccccc2)c1 | 0% | 9 | -6% | -14% | -6%
CSc1ncc(C(=O)Nc2cccc(Cl)c2)c(C)n1 | ? | 8 | 5% | -11% | 4%
O=C(O)c1ccc(/C=C2/SC(=S)N(Cc3ccccc3)C2=O)cc1 | 18% | 20 | 5% | -23% | -1%
COc1cc(NS(=O)(=O)c2c(C)oc3c(F)c(F)c(F)c(F)c23)cc(OC)c1OC | 18µM* | 16 | 5% | 23µM* | 0%
O=C(CSCc1ccc(Cl)cc1)Nc1cc([N+](=O)[O-])ccc1O | 18µM* | ? | ? | ? | ?
O=C(Nc1ccc2c(c1)OCO2)C1CCN(S(=O)(=O)c2cccc3cccnc23)CC1 | -24% | -5 | -2% | -9% | -17%
COc1cccc(CNc2nc3cc(-c4ccccc4CO)sc3c(=O)n2C)c1 | ? | -10 | ? | 18µM* | 29µM*

Compound activity as filed in PubChem.
